Assay outcomes deposited in PubChem BioAssay by several laboratories.
Compounds with a hit are over-represented: about 4% of the library has one in this group of screens.
DUSP3 inh = VHR1 phosphatase inhibitors, primary screen, biochemical, absorbance, uHTS; Dual specificity protein phosphatase 3 (Homo sapiens), P51452; recombinant VHR phosphatase, pNPP absorbance; inhibition, % at 13.3 µM; 290,000 compounds, 0.52% hits; AID 1654, 2009; in the data active = inhibition above about 50%
Target sequence (P51452 whole entry, looked up): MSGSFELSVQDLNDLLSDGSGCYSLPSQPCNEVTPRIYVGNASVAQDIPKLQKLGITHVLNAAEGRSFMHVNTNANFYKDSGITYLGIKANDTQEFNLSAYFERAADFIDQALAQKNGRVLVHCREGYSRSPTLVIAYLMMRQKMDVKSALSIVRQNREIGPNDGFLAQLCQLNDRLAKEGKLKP
BoNT A protease = BoNT/A light chain protease inhibitors, primary screen, biochemical, flow cytometry, MLPCN library; Botulinum neurotoxin type A light chain protease (Clostridium botulinum A str. ATCC 3502); multiplex microsphere protease substrate cleavage; inhibition, % at 10 µM; 360,000 compounds, 0.17% hits; AID 588499, 2011
MazEF act = activators of E. coli MazEF toxin-antitoxin RNase, primary screen, biochemical, fluorescence, uHTS; FAM/BHQ RNA-DNA oligo cleavage fluorescence, 5 h; Endoribonuclease toxin MazF (Escherichia coli (strain K12)), P0AE70; 350,000 compounds, 0.32% hits; AID 504720, 2011; activation, % at 20 µM; in the data active = activation above about 50%
Target sequence (P0AE70 whole entry, looked up): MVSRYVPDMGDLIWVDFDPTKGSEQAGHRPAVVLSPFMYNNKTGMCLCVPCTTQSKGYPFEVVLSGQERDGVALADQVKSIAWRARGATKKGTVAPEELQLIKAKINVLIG
Bead autofluor = compound fluorescence in toxin protease inhibitor counterscreen; compound autofluorescence counterscreen, microsphere flow cytometry; hits give high values; fluorescence intensity (no concentration beside the values); 360,000 compounds, 3.1% hits; in the data active = fluorescence intensity above about 16000; inconclusive = no clear call, values can overlap the other calls
BoNT-F LC inh = BoNT/F light chain protease inhibitors, primary screen, biochemical, flow cytometry, MLPCN library; inhibition, % at 10 µM; AID 588497, 2011; Botulinum neurotoxin type F light chain protease (Clostridium botulinum); 360,000 compounds, 0.22% hits; Multiplex microsphere protease cleavage assay; in the data active = inhibition above about 35%, passing the limit was not always enough; inconclusive = no clear call, values can overlap the other calls
Anthrax LF inh2 = Bacillus anthracis LF protease inhibitors, primary screen, biochemical, multiplex microsphere, MLPCN library. Lethal factor (Bacillus anthracis), P15917. multiplex microsphere protease cleavage assay. inhibition, % at 10 µM. 360,000 compounds, 0.12% hits. AID 588501, 2011
Each line names hits and unclear results; the compound was inactive in the other large screens; ! = not confirmed by another sample. Cut-off read from the data, not from the text of the source, unless noted: active = inhibition above about 30%; inconclusive = no clear call, values can overlap the other calls; inactive = below that.

Cc1ccccc1-c1nnc(SCC(=O)Nc2cccc(C)c2C)o1	BoNT A protease inconclusive, Bead autofluor 19363
COc1ccc(O)c(/C=C2/SC(=S)N(Cc3ccccc3)C2=O)c1	BoNT-F LC inh inconclusive
COC(=O)[C@H](CC(C)C)NC(=O)N1CCN(c2cccc(C(F)(F)F)c2)CC1	Bead autofluor 23638
COC(=O)CSc1nc2ccc(C)cc2cc1C#N	MazEF act 901
Cc1ccc(-c2nn3c(C)nnc3s2)cc1NC(=O)c1ccc(-c2ccc(Cl)cc2Cl)o1	BoNT A protease inconclusive, Bead autofluor 16181
O=C(Nc1cccc(C(F)(F)F)c1)N1CCN(C(=O)Nc2cccc(C(F)(F)F)c2)CC1	Bead autofluor 22460
O=C(c1ccco1)c1cn(Cc2ccccc2Cl)c2ccccc12	BoNT A protease inconclusive, Bead autofluor 24624
C=CCn1c(O)c(C(C)=NCCc2ccccc2)c(=O)[nH]c1=O	none
Cc1cc(C)c(S(=O)(=O)ON2C(=O)c3ccccc3C2=O)cc1C	BoNT A protease inconclusive, Bead autofluor 23962
O=C(O)CCCc1nc(-c2ccccc2)no1	Bead autofluor 16634
CN1CCN(C(=O)c2cccc(COc3cc(Cl)ccc3Cl)c2)CC1	Bead autofluor 22814
CCCC1C(c2ccc(OC)cc2)C(C#N)(C#N)C2(C#N)CC1(N)NC2=O (centres undefined)	Bead autofluor 20036
Cc1cc(C)c(S(=O)(=O)NCC(c2ccco2)N2CCc3ccccc3C2)c(C)c1 (centres undefined)	none (no result: DUSP3 inh)
CSc1ncccc1C(=O)OCC(=O)c1ccc(Cl)s1	none (no result: DUSP3 inh)
CC(C)OC(=O)CSc1nnc(-c2ccccn2)n1C	Bead autofluor 17273
N#Cc1c(NC(=O)CSc2nc3c(c(C(F)(F)F)n2)CCc2ccccc2-3)sc2c1CCCC2	Bead autofluor 22691
CCOc1ccc(NC(=O)Cn2cc(C(=O)c3ccco3)c3ccccc32)cc1	Bead autofluor 16382
Cc1ccc(S(=O)(=O)Oc2ccc(/C=C3\N=C(c4cccc(C)c4)OC3=O)cc2)cc1	Bead autofluor 21802
CCOc1cc(/C=C2\C(=O)N(CCC#N)N=C2C)ccc1OCC(N)=O	none
COc1ccc(C)cc1N(C(=O)c1ccco1)C(C(=O)NC1CCCC1)c1ccc(N2CCOCC2)cc1 (centres undefined)	DUSP3 inh 52
Cc1ccc(SCC(=O)N2CCCC2)cc1	none
Cc1occc1-c1nnc(SCC(=O)c2ccc(F)cc2)o1	none
COc1ccc(-c2cc(C(=O)Nc3cccc(Cl)c3)no2)cc1	none
O=C(NCCC1=CCCCC1)c1c(O)nc2ccccn2c1=O	none (no result: BoNT A protease, Bead autofluor, BoNT-F LC inh, Anthrax LF inh2)
Cn1c(=O)c2c(nc(CN3CCN(c4ccccc4)CC3)n2Cc2c(F)cccc2Cl)n(C)c1=O	BoNT A protease inconclusive, Bead autofluor 22170
O=C(O)c1ccc(N(Cc2ccccc2)S(=O)(=O)c2ccccc2)cc1	DUSP3 inh 59!
CCC(=O)N1CCc2cc(Br)cc(S(=O)(=O)CC(=O)OC)c21	none
CCN(CC)c1ccc(NC(=O)CCS(=O)(=O)c2ccc(Br)cc2)c(C)c1	DUSP3 inh 52.3
CCOC(=O)N1CCC(Nc2cccc(SC)c2)CC1	none
O=C(Nc1ccc(C2SCCS2)cc1)c1ccccc1	none (no result: BoNT A protease, Bead autofluor, BoNT-F LC inh, Anthrax LF inh2)
CCC(=O)Nc1nc2ccccc2n1CCN(C)C	DUSP3 inh 57
Cc1nc(N[C@@H](Cc2ccccc2)C(=O)O)c2oc3ccccc3c2n1	none
O=C(O)CCC(=O)Nc1ccc(Oc2ncnc3cc(Cl)ccc23)nc1	BoNT-F LC inh 40, Anthrax LF inh2 inconclusive
COCCCn1c(C)nnc1-c1cnn(-c2ccccc2)c1N	none
CCOC(=O)C1=C(C)N(CCCC(=O)O)C(=O)NC1c1ccc([N+](=O)[O-])cc1 (centres undefined)	none
O=C(COC(=O)c1ccc(Cl)c(S(=O)(=O)N2CCCCC2)c1)NCC1CCCCC1	none (no result: DUSP3 inh)
O=C(c1ccc(S(=O)(=O)Nc2ccccc2F)cc1)N1CCCCCC1	none (no result: DUSP3 inh)
O=C(NC1CC2CCCC(C1)N2Cc1ccccc1)c1cccc(Cl)c1 (centres undefined)	BoNT-F LC inh inconclusive
CCn1c(SCC(=O)Nc2nc(C)cs2)nnc1-c1cccnc1	Bead autofluor 17501
CCOc1cc(/C=N/NC(=O)c2cccnc2)ccc1O	none
COc1cnn(C(C)(C)C)c(=O)c1Cl	BoNT A protease inconclusive, Bead autofluor 19156
COCCn1c(SCC(=O)N2CCC(C)CC2)nc2ccccc2c1=O	none
O=C(N[C@@H](Cc1ccc(Br)cc1)C(=O)O)OCC1c2ccccc2-c2ccccc21	none
CC(=O)Oc1ccccc1-n1c(C)nc(=O)c(-c2ccccc2)c1C	none
O=C(NCc1cccnc1)/C(=C/c1ccccc1)NC(=O)c1ccccc1	none
Cc1cc(C)c2cc(C#N)c(NCCCNC(=O)CCC(=O)O)nc2c1	BoNT A protease inconclusive, Bead autofluor 21922
CC(=O)c1cc(NC(=O)c2ccc(Cl)cc2)c(=O)oc1/C=C/N(C)C	BoNT A protease inconclusive, Bead autofluor 25493
O=C(/C=C/c1ccco1)NC(=S)Nc1cc(C(F)(F)F)ccc1N1CCOCC1	none
Cc1ccc(NS(=O)(=O)c2ccc(NC(=O)c3cccs3)cc2)c(C)c1	MazEF act 53.0
Cc1nnc(SCC(=O)N2CCN(Cc3ccccc3)CC2)s1	none
CC(=O)c1cccc(NC(=O)c2cc(-c3cccs3)on2)c1	none
COCCn1c(=S)[nH]c2cc(C(=O)N3CCN(c4ccccc4OC)CC3)ccc2c1=O	BoNT A protease inconclusive, Bead autofluor 22207
CC(C)OC(=O)CSc1nnc(-c2cnccn2)n1Cc1ccco1	none
N#C/C(=C\c1ccccc1)C(=O)NC1CC1	DUSP3 inh 53
COC(=O)c1ccc(N2CCCCC2)c(N)c1	none
[O-][N+]1=C(c2cccs2)CN(O)C1	BoNT-F LC inh inconclusive
CCOC(=O)N1CCN(c2c(-c3ccc(C)cc3)c(=O)c2=O)CC1	DUSP3 inh 53.8
O=C(CSc1nc(Nc2ccccc2)nc(N2CCOCC2)n1)Nc1ccccc1Cl	none
CS(=O)(=O)N1CCC(C(=O)NCCC2=CCCCC2)CC1	none
CCCCn1c(NC(=O)c2ccc(Br)o2)c(C(=O)OCC)c2nc3ccccc3nc21	MazEF act 80
CC(=O)Nc1ccccc1-c1ccc(C)o1	none
